About 220 (1.3%) of roughly 17,000 compounds were called active.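 The calls were made as follows: active = spot fluorescence over background significantly raised, with a chance value under 7% in all four replicate spots of the compound; inactive = the rest.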 The sample as a whole holds a higher share of actives than the screen did.

This test deals with Nuclear factor NF-kappa-B p105 subunit (Homo sapiens) (UniProt P19838). As to the kind of experiment: small molecules binding NF-kappa-B p105/p50 – biochemical, small molecule microarray, anti-His fluorescence, primary screen (AID 624139).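 Also: probe protein is his-tagged human p50 processed subunit at 1 µg/ml.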
Nuclear factor NF-kappa-B p105 subunit (Homo sapiens), sequence (P19838 1-433 limits assumed): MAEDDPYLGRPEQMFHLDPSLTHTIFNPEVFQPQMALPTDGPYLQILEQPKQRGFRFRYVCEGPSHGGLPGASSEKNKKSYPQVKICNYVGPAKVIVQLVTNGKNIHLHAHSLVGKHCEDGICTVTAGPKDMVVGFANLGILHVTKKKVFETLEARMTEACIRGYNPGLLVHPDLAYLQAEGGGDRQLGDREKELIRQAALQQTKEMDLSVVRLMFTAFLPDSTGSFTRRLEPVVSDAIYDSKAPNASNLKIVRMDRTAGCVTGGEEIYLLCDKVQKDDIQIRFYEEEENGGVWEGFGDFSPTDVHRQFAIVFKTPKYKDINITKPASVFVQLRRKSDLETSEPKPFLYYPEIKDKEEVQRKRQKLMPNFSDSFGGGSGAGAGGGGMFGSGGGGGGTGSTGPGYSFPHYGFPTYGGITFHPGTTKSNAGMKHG
As to `CNC[C@@H]1Oc2c(NC(=O)C3CCOCC3)cccc2C(=O)N([C@@H](C)CO)C[C@H]1C`, the compound was classed as inactive.

For `COc1ccc(CN(C)C[C@@H]2Oc3ccc(NC(=O)c4ccncc4)cc3CC(=O)N([C@H](C)CO)C[C@H]2C)cc1`, the outcome was inactive.

Regarding `Cc1noc(C)c1S(=O)(=O)Nc1ccc2c(c1)CC(=O)N([C@H](C)CO)C[C@@H](C)[C@@H](CN(C)C)O2`, the compound was classed as inactive.

Consider `C[C@@H]1CN([C@H](C)CO)C(=O)c2cccc(NS(=O)(=O)c3ccc(Cl)cc3)c2O[C@@H]1CN(C)C(=O)Nc1cccc2ccccc12`, for which the compound was called inactive.

Turning to `C[C@@H]1CCCCO[C@@H](CN(C)Cc2ccc(Cl)c(Cl)c2)[C@@H](C)CN([C@@H](C)CO)C(=O)c2cc(NS(C)(=O)=O)ccc2O1`, the outcome was inactive.

Take `C[C@@H]1CCCCO[C@@H](CN(C)C(=O)Nc2ccccc2)[C@@H](C)CN([C@@H](C)CO)C(=O)c2cc(N(C)C)ccc2O1`: the result was inactive.

For the compound `C[C@H](CO)N1C[C@H](C)[C@H](CN(C)S(=O)(=O)c2cn(C)cn2)OCCCC[C@H](C)Oc2ccc(N(C)C)cc2C1=O`, the result was inactive.

Consider `C[C@@H]1CCCCO[C@H](CN(C)C(=O)CCC(F)(F)F)[C@@H](C)CN([C@@H](C)CO)C(=O)c2cc(NC(=O)c3ccncc3)ccc2O1`, for which the call was active.

On to `O=C1c2ccccc2C(=O)N1CCCn1c2ccccc2c2nc3ccc([N+](=O)[O-])cc3cc21`, for which the outcome was inactive.

For `C[C@@H]1CN([C@H](C)CO)C(=O)c2cc(N(C)C)ccc2O[C@@H](C)CCCCO[C@@H]1CN(C)C(=O)CCCN(C)C`, the compound was classed as inactive.

On to `C[C@@H]1CN([C@@H](C)CO)C(=O)c2cc(NC(=O)C3CCCCC3)ccc2O[C@@H](C)CCCCO[C@@H]1CN(C)C(=O)Nc1ccccc1`, for which the compound was called inactive.

Regarding `Cc1ccc(S(=O)(=O)N2CCCC2C(=O)NCCO)cc1` (stereo not given), the result was inactive.

As for `COc1ccc(C#Cc2ccc3c(c2)[C@]2(C(=O)N3)[C@H](C(=O)N3CCCCCCC3)[C@H]3C(=O)O[C@H](c4ccccc4)[C@H](c4ccccc4)N3[C@@H]2c2ccc(O)cc2)cc1`, the compound was called inactive.

In the case of `Cc1ccc(S(=O)(=O)Nc2ccc3c(c2)C(=O)N([C@@H](C)CO)C[C@H](C)[C@@H](CN(C)S(=O)(=O)c2ccc(C)cc2)O3)cc1`, the compound was classed as inactive.

For `Cc1c(C(=O)NC(=S)NCc2cccnc2)oc2ccccc12`, the result was inactive.

On to `C[C@@H]1CCCCO[C@H](CN(C)C(=O)Nc2ccccc2)[C@H](C)CN([C@H](C)CO)C(=O)c2cc(NC(=O)Nc3ccccc3)ccc2O1`, for which the compound was classed as inactive.

For the compound `C[C@H](CO)N1C[C@H](C)[C@H](CN(C)Cc2ccncc2)Oc2ccc(NC(=O)Nc3ccc(F)cc3)cc2C1=O`, the call was inactive.

For `O=c1c2ccccc2[nH]c(=S)n1CCN1CCC(=C(c2ccc(F)cc2)c2ccc(F)cc2)CC1`, the compound was classed as active.

Consider `COc1ccc(C#Cc2ccc3c(c2)[C@]2(C(=O)N3)[C@H](c3ccccc3OCCO)N3[C@H](c4ccccc4)[C@H](c4ccccc4)OC(=O)[C@H]3[C@@H]2C(=O)N2CCCCCCC2)cc1`, for which the outcome was active.

Take `C[C@H](CO)N1C[C@H](C)[C@@H](CN(C)C(=O)NC2CCCCC2)Oc2c(NC(=O)Nc3ccc(F)cc3)cccc2C1=O`: the call was inactive.

For the compound `C[C@H](CO)N1C[C@H](C)[C@H](CN(C)C(=O)NC2CCCCC2)Oc2ccc(NC(=O)c3ccncc3)cc2CC1=O`, the outcome was inactive.

As for `C[C@@H]1CN([C@@H](C)CO)C(=O)Cc2cc(NC(=O)Cc3ccccc3)ccc2O[C@H]1CN(C)Cc1ccc(C(=O)O)cc1`, the outcome was inactive.

For the compound `Cc1ccc(NC(=O)c2ccc(NCc3cccnc3)c([N+](=O)[O-])c2)cc1`, the compound was called inactive.

With `O=C1O[C@@H](c2ccccc2)[C@@H](c2ccccc2)N2[C@@H](c3ccc(OCCO)cc3)[C@]3(C(=O)Nc4ccc(C#CCCO)cc43)[C@@H](C(=O)O)[C@H]12`, the call was inactive.

For `COCCCNC(=O)[C@@]1(C)c2ccccc2C(=O)N(Cc2ccc(OC(F)(F)F)cc2)[C@H]1c1ccc(CO)cc1`, the outcome was inactive.

As to `C[C@H]1CCCCO[C@@H](CN(C)Cc2ccncc2)[C@@H](C)CN([C@@H](C)CO)C(=O)c2cc(NC(=O)Nc3ccc(F)cc3)ccc2O1`, the outcome was inactive.

On to `O=C1CC(C(=O)Nc2cccc(C(=O)O)c2)C(c2ccccc2)O1` (stereo not given), for which the outcome was inactive.

`C[C@@H]1CCCCO[C@H](CN(C)C)[C@H](C)CN([C@@H](C)CO)C(=O)c2cc(NC(=O)Cc3ccccc3)ccc2O1`: the compound was called inactive.

Take `C[C@@H]1CN([C@H](C)CO)C(=O)c2cccc(NC(=O)Nc3ccccc3)c2O[C@@H]1CN(C)C(=O)NC1CCCCC1`: the result was inactive.

With `C[C@@H]1CCCCO[C@@H](CN(C)Cc2ccccc2)[C@H](C)CN([C@H](C)CO)C(=O)c2cc(NS(=O)(=O)c3cccs3)ccc2O1`, the outcome was inactive.

Turning to `C[C@@H]1CN([C@H](C)CO)C(=O)c2cccc(NS(=O)(=O)c3cn(C)cn3)c2O[C@H]1CN(C)S(=O)(=O)c1ccc(Cl)cc1`, the compound was classed as inactive.

For the compound `C[C@@H]1CCCCO[C@H](CN(C)C(=O)C2CCCCC2)[C@@H](C)CN([C@@H](C)CO)C(=O)c2cc(NC(=O)Nc3ccccc3)ccc2O1`, the outcome was active.

As for `COC(=O)c1c(NC(=O)c2cc(-c3ccccn3)nc3c(C)cc(C)cc23)sc(C)c1C`, the outcome was inactive.

With `Cc1noc(C)c1S(=O)(=O)N(C)C[C@@H]1OCCCC[C@H](C)Oc2ccc(NC(=O)NC(C)C)cc2C(=O)N([C@H](C)CO)C[C@@H]1C`, the call was inactive.

As for `CC(C)NC(=O)Nc1ccc2c(c1)C(=O)N([C@@H](C)CO)C[C@H](C)[C@@H](CN(C)C)O2`, the compound was called inactive.

As to `C[C@@H]1CN([C@@H](C)CO)C(=O)c2cc(NS(=O)(=O)c3cn(C)cn3)ccc2O[C@@H]1CN(C)C(=O)NC1CCCCC1`, the outcome was inactive.

With `Cc1cccc(NC(=O)CN2C(=O)CNC2=O)c1`, the call was inactive.

On to `O=C(Nc1cccc(OCC(=O)N2CCOCC2)c1)C1CCCCC1`, for which the call was inactive.

In the case of `C[C@@H]1CN([C@@H](C)CO)C(=O)c2cc(NC(=O)Nc3ccc4c(c3)OCO4)ccc2O[C@@H](C)CCCCO[C@@H]1CN(C)Cc1ccccc1`, the compound was classed as inactive.

For `C[C@H](CO)N1C[C@H](C)[C@@H](CN(C)S(=O)(=O)c2cn(C)cn2)Oc2c(NC(=O)C3CC3)cccc2C1=O`, the outcome was inactive.

In the case of `C[C@H](CO)N1C[C@H](C)[C@@H](CN(C)S(=O)(=O)c2cn(C)cn2)Oc2ccc(N(C)C)cc2CC1=O`, the outcome was inactive.

Regarding `C[C@@H]1CCCCO[C@@H](CN(C)C)[C@@H](C)CN([C@H](C)CO)C(=O)c2cc(N(C)C)ccc2O1`, the call was inactive.

For `Cc1noc(C)c1S(=O)(=O)Nc1ccc2c(c1)C(=O)N([C@H](C)CO)C[C@H](C)[C@H](CN(C)C(=O)CCC(F)(F)F)OCCCC[C@H](C)O2`, the outcome was active.

As for `C[C@@H]1CCCCO[C@@H](CN(C)C(=O)Cc2ccccc2)[C@H](C)CN([C@@H](C)CO)C(=O)c2cc(NC(=O)Nc3ccc(F)cc3)ccc2O1`, the outcome was active.

These data come from PubChem BioAssay AID624139 (Broad Institute, 2012).
